# HT1080 IDH1KD tx – kills HT-1080 cells with IDH1 knockdown; HT-1080 IDH1 knockdown viability, ATP luminescence, 48 h; Potency, µM (titrated, usually from 46.1 µM), for inactives: at the top dose activity, negative = toxicity, usual class: cytotoxic; 360,000 compounds, 2% hits;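 also: potency is read from the fitted curve at half-maximal effect; 0% = DMSO wells and -100% = cell-free medium wells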
#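 Luminescent ATP read-out (CellTiter-Glo, 10 min at room temperature) after 48 h compound exposure at 37 °C gave viability of IDH1-knockdown HT-1080 cells. Activity was normalised to DMSO and cell-free wells, then fitted as concentration-response curves.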
# KB-V1 MDR tox – kills drug-selected multidrug resistant KB-V1 cells; Potency, µM (titrated, usually from 46.1 µM), actives largely listed as cytotoxic; KB-V1 MDR cells viability, CellTiter-Glo, 72 h; AID 1347076; 400,000 compounds, 3.4% hits; also: potency is read from the fitted curve at half-maximal effect; nearly all actives have a fitted effect of over 60% in size
#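 Readout: CellTiter-Glo luminescence, 10 min after addition. Cells: KB-V1 MDR subline, 72 h at 37 degrees C with compound. Analysis: corrected, normalized data fitted to concentration-effect curves.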
# IL-1B inflam inh – inflammasome signaling inhibition, IL-1 beta readout; activity change, % at 57.5 µM; THP-1 LPS/ATP IL-1B secretion, AlphaLISA, 16 h; active compounds read low; 360,000 compounds, 4.7% hits; in the data active = activity change below about -50%; inconclusive = mostly about -30% to -49%
#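 THP-1 cells pretreated 1 hr with compounds (up to 57.5 uM final), then stimulated with LPS (250 ng/mL final) plus ATP (1.25 mM final); secreted IL-1B measured by AlphaLISA after 16 hr, decreased signal indicating inhibition.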
# HT1080-NT tox – kills 2HG-producing HT-1080-NT fibrosarcoma cells | HT-1080-NT fibrosarcoma viability, CellTiter-Glo ATP luminescence, 48 h | Potency, µM (doses to about 46.1 µM), for inactives: top-dose activity, negative = less viability, most hits filed as cytotoxic | 360,000 compounds, 1.6% hits | AID 686970;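 also: NT is the 2HG producing partner of a matched IDH1 knockdown line; potency is read from the fitted curve at half-maximal effect; 0% = DMSO-treated cells and -100% = media-only wells without cells; nearly all actives have a fitted effect of over 55% in size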
#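 Compounds were tested in concentration-response format on HT-1080-NT cells for 48 hours at 37 degrees C. Cell viability came from CellTiter-Glo luminescence; curves were classified by r2, response magnitude and activity.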
# KB-3-1 cytotox – KB-3-1 parental cell cytotoxicity. Potency, µM (doses to about 46.1 µM), hits mostly cytotoxic. 400,000 compounds, 1.4% hits. KB-3-1 viability, CellTiter-Glo ATP luminescence, 72 h; also: potency is read from the fitted curve at half-maximal effect; nearly all actives have a fitted effect of over 60% in size
#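 Viability of parental KB-3-1 cells, measured by CellTiter-Glo luminescence, followed a 72 h incubation at 37 °C with pinned compounds in phenol-red-free DMEM containing 10% FBS.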
# * marks the source's active call; other numbers are inactive results; i = inactive; u = inconclusive; x = no result given. In the library only some 8.8% were active in any assay of this set; here they are far more common. Unless noted, calls follow the shape of the dose curve; as a rule, active = well fitted curve in the direction sought with a large enough effect; inconclusive = small, poorly fitted or top-dose-only effect, or another doubt; inactive = no such curve, though single readings can be large; an effect the other way counts as inactive or inconclusive. Unless noted, % is scaled to controls: 0 for no effect and ±100 for the full control effect.
SMILES,HT1080 IDH1KD tx,KB-V1 MDR tox,IL-1B inflam inh,HT1080-NT tox,KB-3-1 cytotox
CCOc1cc(-c2cc(-c3ccc(N)cc3)nc(N)c2C#N)ccc1O,u,u,-62*,u,u
CN(C(=O)CSc1nc2ccccc2[nH]1)c1ccc(F)cc1,x,i,x,x,i
CC(C)C[C@@H]1NC(=O)[C@H](C(C)C)NC(=O)c2cc([N+](=O)[O-])cc(I)c2NCC[C@@H](C(N)=O)NC1=O,7%,i,-6,14%,u
CCCNc1nc(Nc2ccc(C)cc2)nc(N2CCCC2)n1,-6%,4.1µM*,-23,-17%,u
Cc1c(N2C(=O)CSC2=S)c(=O)n(-c2ccccc2)n1C,-5%,i,-77*,-13%,u
COc1cc(-c2nc(S(=O)(=O)c3ccc(Cl)cc3)c(N3CCOCC3)o2)cc(OC)c1OC,-22%,0.52µM*,-29,21%,i
COCCNc1nc(CSc2ccccc2)nc2sc(C)c(C)c12,-15%,10µM*,0,-9%,i
Cc1ccc(-c2nc3ccccc3o2)cc1NC(=O)c1cccc2c(Cl)cccc12,x,u,x,x,i
O=c1c(S(=O)(=O)c2ccc(Cl)cc2)cn(Cc2ccc(F)cc2)c2ccc(F)cc12,x,i,x,x,i
Nc1nc(-c2ccc(Br)cc2)c(S(=O)(=O)c2ccccc2)s1,-1%,i,-69*,-2%,i
CCCn1c(SCc2nc(-c3cc(OC)ccc3OC)no2)nnc1-c1ccc(Cl)cc1,x,u,x,x,i
O=c1c2ccccc2c(=O)n(Cc2ccccc2)n1Cc1ccccc1,-4%,u,0,2%,i
Cc1ccccc1-c1nnc(SCC(=O)N2CCCC2)o1,12%,i,-4,19%,i
Cc1ccc(-c2nnc(OCc3cccnc3)c3ccccc23)cc1,-1%,16µM*,-83*,-15%,i
Cc1cc(C)n(-c2nc3ccccc3c(=O)n2OCC#N)n1,u,u,-96*,-16%,u
CCOc1cc(CN2CCN(c3cccc(C(F)(F)F)c3)CC2)ccc1OC,8%,u,-56*,-7%,i
CCn1ccnc1CN(C)Cc1cn(C)nc1-c1ccccc1F,6%,i,-5,9%,i
COc1cccc(C(=O)Nc2ccc3nc(N4CCC(C)CC4)cc(C)c3c2)c1,x,i,x,x,u
Cc1nc2nc(NCc3cccc(Cl)c3)[nH]n2c(=O)c1Cc1ccccc1,x,u,x,x,i
COc1cc(C(=O)Nc2ccc(S(=O)(=O)N3CCCCC3)cc2)ccc1OCC(=O)N1CCOCC1,13%,i,31,8%,i
CCCCC(=O)Nc1ccc(OCc2cc(=O)n3ccc(C)cc3n2)cc1,x,i,x,x,i
COc1ccc(-n2c(COc3ccc(C)cc3)nnc2SCc2ccc(C#N)cc2)cc1,u,6.5µM*,-6,-14%,i
O=C(CCl)Nc1cccc2ncccc12,u,u,-99*,u,u
Cc1nnc(SCc2cc(=O)oc3cc(O)ccc23)n1Cc1ccccc1,-2%,i,12,0%,i
Cc1cc(C)cc(C(=O)N(CCc2ccccc2)C2CC3CCC(C2)N3C)c1 (configuration not stated),u,u,-65*,u,i
SMILES,HT1080 IDH1KD tx,KB-V1 MDR tox,IL-1B inflam inh,HT1080-NT tox,KB-3-1 cytotox
Cc1nc(N)nc(N)c1-c1ccc(Cl)c(Cl)c1,0.58µM*,i,-11,u,u
CCc1nnc2c(NCc3ccccc3OC)nc3ccccc3n12,x,i,x,x,i
Clc1ccc(-c2nc3ccc(Br)cn3c2Cc2cccc(Cl)c2)cc1,15µM*,i,11,u,u
CCOC(=O)N1CCN(C(=O)COc2cccc3c2CCN(Cc2ccccc2C)C3=O)CC1,-6%,u,-13,-7%,i
COc1ccc(CCNC(=O)c2c(C)oc3ncn(C)c(=O)c23)c(OC)c1,x,i,x,x,i
Cc1ccc(OCC(=O)N(C)CC(=O)Nc2ccc(F)c(F)c2F)cc1,-5%,i,-65*,-3%,i
CCCc1nnc(NC(=O)c2cc(=O)c3cc(C)c(C)cc3o2)s1,x,i,x,x,i
